# From PubChem BioAssay (NCATS)
# Records with an inconclusive call do not appear. Entries that show only a call come without a potency. Values without a mark were called inactive. The source made the active and inactive calls. The call rests on the fitted dose curve; in most records, active means well fitted curve in the direction sought with a large enough effect; inconclusive means small, poorly fitted or top-dose-only effect, or another doubt; inactive means no such curve, though single readings can be large; an effect the other way counts as inactive or inconclusive.
# Key:
# [1] = system: Zika virus NS2B-NS3 protease; test: Primary screen GU AMC qHTS for Zika virus inhibitors (AID 1347154); further: nearly all actives have a fitted effect of over 70% in size; further: potency means the concentration at half of the fitted maximal effect
# How it was run: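 Unlinked Zika NS2B hydrophilic domain/NS3 protease domain noncovalent complex (25 nM final) in 10 mM Tris-HCl pH 8.0, 0.01% Tween 20, with AMC peptide substrate. Fluorescence (ex 340, em 450 nm) change over 15 min, room temperature; percent inhibition fitted to 4-parameter Hill equation.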
# Furin (Homo sapiens) = Furin (Homo sapiens) (UniProt P09958); test: Furin counterscreen qHTS for Zika virus inhibitors (AID 1347149); further: nearly all actives have a fitted effect of over 70% in size; further: potency means the concentration at half of the fitted maximal effect;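 on activity change, negative = inhibition: purified recombinant full-length human furin enzyme at 5 nM; fluorescence gain from furin cutting a BOC-RVRR-AMC peptide substrate over 15 min; top concentration of the series differs between compounds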
# Sequence of Furin (Homo sapiens) (P09958 whole entry, looked up): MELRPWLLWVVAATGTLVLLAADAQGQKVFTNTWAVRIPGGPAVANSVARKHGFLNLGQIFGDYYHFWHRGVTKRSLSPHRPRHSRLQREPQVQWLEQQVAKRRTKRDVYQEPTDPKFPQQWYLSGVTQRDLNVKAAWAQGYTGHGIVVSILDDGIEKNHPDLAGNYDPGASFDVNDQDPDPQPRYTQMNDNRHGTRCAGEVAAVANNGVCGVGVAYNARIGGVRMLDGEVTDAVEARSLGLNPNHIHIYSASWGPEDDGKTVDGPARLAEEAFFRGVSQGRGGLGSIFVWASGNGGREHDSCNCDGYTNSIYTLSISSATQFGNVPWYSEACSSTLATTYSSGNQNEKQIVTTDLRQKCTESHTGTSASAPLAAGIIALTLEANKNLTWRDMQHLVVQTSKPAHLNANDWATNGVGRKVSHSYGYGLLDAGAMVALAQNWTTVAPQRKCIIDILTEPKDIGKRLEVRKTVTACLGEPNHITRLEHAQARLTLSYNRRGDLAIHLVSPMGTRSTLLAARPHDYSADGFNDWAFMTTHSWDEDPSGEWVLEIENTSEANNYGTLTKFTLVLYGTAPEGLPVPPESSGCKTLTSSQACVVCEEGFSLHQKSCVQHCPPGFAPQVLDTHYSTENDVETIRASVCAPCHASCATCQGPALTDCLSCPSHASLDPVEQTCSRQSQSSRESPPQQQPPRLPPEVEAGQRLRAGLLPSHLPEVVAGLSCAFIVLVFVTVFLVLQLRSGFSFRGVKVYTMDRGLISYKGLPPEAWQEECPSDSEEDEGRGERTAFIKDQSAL
# How it was run: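 Counterscreen measures cleavage of 2 microM BOC-RVRR-AMC, below its ~15 microM Km, by 5 nM full-length human furin at pH 7.0 after a 15-min compound preincubation. Inhibition derives from the 15-min fluorescence increase at 37C.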
# [2] = Confirmatory screen GU Rhodamine qHTS for Zika virus inhibitors qHTS (AID 1347157); further: nearly all actives have a fitted effect of over 70% in size
# Source text: Avindra Nath, Ph.D., National Institute of Neurological Disorders and Stroke (NINDS), Bethesda, MD
# Radhakrishnan Padmanabhan, Ph.D., Georgetown University (GU), Washington D.C.
# Zika Virus causes congenital defects, including microcephaly and is associated with Guillain-Barre syndrome, eningoencephalitis and myelitis in infected adult. […] Using a target-based approach, we hope to establish a screening paradigm to uncover novel, cell-active NS2B-NS3 protease (Zika Virus) specific inhibitors from NCATS' collection of small molecules using qHTS.
# Four assay panel was created to identify potential Zika Virus inhibitors. Namely, (1) GU unlinked NS2B-NS3 AMC tagged protease qHTS, (2) GU unlinked NS2B-NS3 Rhodamine tagged protease qHTS, (3) NINDS linked NS2B-NS3 AMC tagged protease qHTS, (4) NINDS linked NS2B-NS3 Rhodamine tagged protease qHTS. Active compounds were re-acquired and re-screened to confirm inhibition. Inhibitors were further screened against various confirmatory and counterscreens in dose response format.
# Early Translation Branch (ETB)
# National Center for Advancing Translational Sciences (NCATS), Rockville, MD
# National Institute of Health (NIH), Bethesda, Maryland
# Padmanabhan lab provided the NS2B hydrophilic domain and NS3 protease domain in a noncovalent complex used for the unlinked assay. Control compound aprotinin is obtained from Thermo Scientific (#78432; Waltham, Massachusetts). […]
# Briefly, 3 microL of enzyme (25 nM final concentration), in assay buffer (10 mM Tris-HCl pH 8.0 with 0.01% Tween 20) were dispensed into a 1,536-well solid-bottom black plate (Greiner Bio One, Monroe, NC). […] Plates were then immediately read on a ViewLux High-throughput CCD imager (PerkinElmer, Waltham, MA) equipped with FITC fluorescence optics (480(20) nm excitation, 540(25) nm emission), then incubated (room temperature, protected from light) for 15 minutes (~15% conversion). The change in fluorescence intensity over the 15-minute reaction period was normalized against no-inhibitor and no-enzyme controls and the resulting percent inhibition data were fitted to a 4-parameter Hill equation. […]
# [3] = Confirmatory screen NINDS Rhodamine qHTS for Zika virus inhibitors (AID 1347161); further: nearly all actives have a fitted effect of over 60% in size; further: potency means the concentration at half of the fitted maximal effect;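 on activity change, negative = inhibition: purified Zika NS2B-NS3 protease with linked NS2B cofactor domain and Rhodamine110 peptide substrate; series mostly up to about 110 µM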
# How it was run: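 qHTS dose-response: 25 nM linked protease, pH 8.0 Tris/Tween buffer, cpd titration, 15 min RT preinc, 1.5 microM Rhod110 peptide, 15 min reaction (~15% conversion), Ex480/Em540; 4-parameter Hill fit.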
# [4] = system: Zika virus NS2B-NS3 protease (unlinked); test: Optimization of GU AMC qHTS for Zika virus inhibitors: Unlinked NS2B-NS3 protease assay (AID 1347151); further: nearly all actives have a fitted effect of over 80% in size; further: potency means the concentration at half of the fitted maximal effect; on activity change, negative = inhibition: series mostly up to about 52 µM
# How it was run: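 Percent inhibition is derived from the 15-min change in AMC fluorescence, normalized against no-inhibitor and no-enzyme controls, then fitted to a 4-parameter Hill curve. Aprotinin was the intraplate control.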
# [5] = system: Zika virus NS2B-NS3 protease (unlinked complex); test: Primary screen GU Rhodamine qHTS for Zika virus inhibitors: Unlinked NS2B-NS3 protease assay (AID 1347159); further: nearly all actives have a fitted effect of over 60% in size; further: potency means the concentration at half of the fitted maximal effect
# How it was run: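 Percent inhibition came from the 15-min rise in Rhodamine110 fluorescence (1.5 microM substrate, ~15% conversion), normalized to no-inhibitor and no-enzyme wells and Hill-fitted. Unlinked protease, 25 nM, pH 8.0 Tris buffer; compounds up to 114 microM, 15-min preincubation.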
# [6] = system: Zika virus NS2B-NS3 protease (linked construct); test: Primary screen NINDS Rhodamine qHTS for Zika virus inhibitors (AID 1347160); details: outcome: dose series up to 57.1 µM unless noted; further: nearly all actives have a fitted effect of over 55% in size
# How it was run: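 Rhodamine110-peptide cleavage (1.5 µM substrate) by 25 nM linked NS2B-NS3 enzyme at pH 8.0 (Tris, Tween 20), after 15 min RT preincubation with compounds; 15-min fluorescence change normalized to controls and Hill-fitted.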
# [7] = system: Zika virus NS2B-NS3 protease (linked construct); test: Confirmatory screen NINDS AMC qHTS for Zika virus inhibitors (AID 1347152); further: nearly all actives have a fitted effect of over 70% in size; further: potency means the concentration at half of the fitted maximal effect;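 on activity change, negative = inhibition: AMC fluorescence gain from cleaved Bz-Nle-KRR-AMC substrate over 15 min; top concentration of the series differs between compounds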
# How it was run: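 In this dose-response qHTS, AMC release from 10 microM Bz-Nle-KRR-AMC by 1 nM linked protease is measured over 15 minutes (about 20% conversion) at pH 8.0. Percent inhibition is fitted to a 4-parameter Hill curve.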
# [8] = system: Zika virus NS2B-NS3 protease (unlinked complex); test: Confirmatory screen GU AMC qHTS for Zika virus inhibitors (AID 1347153); further: nearly all actives have a fitted effect of over 70% in size;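 on potency: enzyme at 25 nM with substrate at 10 µM below its Km of 18.3 µM; potency means the concentration at half of the fitted maximal effect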
# How it was run: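 Compounds were preincubated 15 min at room temperature with 25 nM noncovalent NS2B-NS3 protease at pH 8.0; AMC substrate added at 10 microM and 15-min fluorescence gain (340/450 nm) converted to percent inhibition, fitted 4-parameter.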
# [9] = ZIKV-mCherry secondary qHTS for Zika virus inhibitors (AID 1347158); further: top concentration of the series differs between compounds
# How it was run: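 Compounds were tested in Vero monkey kidney cells infected with recombinant mCherry-expressing Zika virus at MOI 1 for 48-72 h at 37 °C. Fixed cells were nuclear-stained and imaged, and infection rate was taken as the fraction of mCherry-positive cells.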
structure (smiles),measurement,setting,value
CCOC(=O)N1CCC(Nc2ccc(Cl)cc2N)CC1,Potency,[1],inactive
O=C(COCCOCCOCC(=O)Nc1c(I)cc(I)c(C(=O)O)c1I)Nc1c(I)cc(I)c(C(=O)O)c1I,Potency,Furin (Homo sapiens),inactive
same,Potency,[1],inactive
same,Potency,[2],inactive
same,Potency,[3],inactive
COc1cccc2c1[C@@H]1CN(CCCCn3c(=O)[nH]c4c(sc5ncc(-c6ccccc6)nc54)c3=O)C[C@@H]1CO2,Potency,[4],inactive
COc1cc2c(cc1OC)C(=O)CC2,Potency,[1],inactive
Nc1ncnc2n[nH]c(Nc3ccc(F)cc3)c12,Potency,[4],inactive
same,Potency,[5],inactive
same,outcome,[6],inactive
Cn1cnc2c(NCc3ccccc3)nc(NCCO)nc21,Potency,[4],inactive
same,Potency,[1],inactive
N[C@@H](Cn1ccc(=O)c(O)c1)C(=O)O,Potency,[4],inactive
same,"activity change, negative = inhibition",[5],13% [at 11.5 µM]
same,outcome,[6],inactive [at 4.91 µM]
COc1cc2c(cc1OC)CN(C(=O)[C@H](C)N[C@@H](CCc1ccccc1)C(=O)O)[C@H](C(=O)O)C2,Potency,[1],inactive
C[N+](C)(C)CCO,Potency,[4],inactive
CC(=O)OCC(=O)[C@@]1(O)CCC2C3CCC4=CC(=O)CC[C@]4(C)C3[C@@H](O)C[C@@]21C (some centres undefined),Potency,[1],inactive
Cc1cccc(C)c1NC(=O)c1cc(S(N)(=O)=O)c(Cl)cc1O,Potency,[1],inactive
N[C@@H](Cc1cc(I)c(O)c(I)c1)C(=O)O,Potency,Furin (Homo sapiens),inactive
same,Potency,[7],inactive
same,Potency,[8],inactive
COCCc1ccc(OCC2CO2)cc1 (centres undefined),Potency,[1],inactive
Cc1ccc(C(=O)Oc2ccc(C(O)CNC(C)(C)C)cc2OC(=O)c2ccc(C)cc2)cc1 (centres undefined),Potency,[1],inactive
Cc1nn(-c2ccccc2)c(C)c1/C=N/N1CCN(Cc2ccccc2)CC1,Potency,[4],inactive
same,Potency,[5],inactive
same,outcome,[6],inactive
O=C(Nc1ccc(S(=O)(=O)N2CCOCC2)cc1)c1cc(Cl)ccc1NS(=O)(=O)c1ccc(Cl)s1,Potency,Furin (Homo sapiens),21.5 µM (active)
same,Potency,[7],17.1 µM (active)
same,Potency,[8],17.1 µM (active)
same,Potency,[1],14.4 µM (active)
same,Potency,[3],1.75 µM (active)
COc1ccccc1N1CCN(CCN2C(=O)CC3(CCCC3)CC2=O)CC1,Potency,[4],inactive
same,Potency,[1],inactive
same,Potency,[5],inactive
same,outcome,[6],inactive
CCOC(=O)Oc1ccc(CCNC(=O)[C@H](CCSC)NC(C)=O)cc1OC(=O)OCC,Potency,[1],inactive
COCCc1ccccn1,Potency,[1],inactive
O=[N+]([O-])c1ccc(-c2nc(-c3ccc(F)cc3)c(-c3ccncc3)[nH]2)cc1,Potency,[4],inactive
same,Potency,[5],79.4 µM (active)
same,outcome,[6],inactive
CC(C)N(CCC(=O)c1ccc2ccccc2c1)Cc1ccccc1,Potency,[4],26.7 µM (active)
same,Potency,[1],inactive
same,outcome,[6],inactive
CN1CCN(N)CC1,Potency,[1],inactive
CC(C)=CCC/C(C)=C/CC/C(C)=C/CCC(=O)OC/C=C(\C)CCC=C(C)C,Potency,[1],inactive
Cc1nc(C2CCCCC2)c(-c2ccc(S(N)(=O)=O)c(F)c2)o1,Potency,Furin (Homo sapiens),24.1 µM (active)
same,Potency,[7],24.1 µM (active)
same,Potency,[1],14.4 µM (active)
CCN(CC)CCNC(=O)c1ccc(NS(C)(=O)=O)cc1,Potency,[4],inactive
O=C(CCCCC(=O)Nc1c(I)cc(I)c(C(=O)O)c1I)Nc1c(I)cc(I)c(C(=O)O)c1I,"activity change, negative = inhibition",Furin (Homo sapiens),9.18% [at 18.8 µM]
same,Potency,[1],inactive
same,Potency,[2],inactive
same,Potency,[3],inactive
COC(=O)C1=CO[C@@H](O)[C@@H]2C(CO)=CC[C@H]12,Potency,[4],inactive
same,outcome,[6],inactive
C[N+](C)(CCOc1ccccc1)Cc1cccs1,Potency,[1],inactive
CC1(C)OC(=O)Nc2ccc(Br)cc21,Potency,[1],inactive
O=C1NC(c2cccc([N+](=O)[O-])c2)=CCN1c1ccccc1O,Potency,[4],inactive
same,Potency,[1],inactive
same,Potency,[5],inactive
same,outcome,[6],inactive
Nc1c[n+](N2CCOCC2)no1,Potency,[1],inactive
Clc1ccc2c(c1)N=C(N1CCNCC1)c1ccccc1N2,Potency,[4],inactive
same,Potency,[1],inactive
same,Potency,[5],inactive
same,outcome,[6],inactive
Cc1ccc2ccc(Cl)cc2n1,Potency,[1],inactive
CCOC(=O)Cn1cccc1-c1nc(-c2ccc(OC)cc2)c(-c2ccc(OC)cc2)s1,Potency,[7],24.1 µM (active)
same,outcome,[9],inactive
same,Potency,[5],inactive
same,outcome,[6],inactive
same,Potency,[3],11.1 µM (active)
NC(N)=NCCCCN=C(N)N,Potency,[4],inactive
same,Potency,[1],inactive
CCC(=O)O[C@H]1[C@H](O[C@@H]2[C@@H](C)[C@H](O[C@H]3C[C@@](C)(OC)[C@@H](O)[C@H](C)O3)[C@@H](C)C(=O)O[C@H](CC)[C@@](C)(O)[C@H](O)[C@@H](C)C(=O)[C@H](C)C[C@@]2(C)O)O[C@H](C)C[C@@H]1N(C)C,Potency,Furin (Homo sapiens),34.1 µM (active)
same,Potency,[7],13.6 µM (active)
same,Potency,[8],19.2 µM (active)
same,Potency,[3],2.78 µM (active)
